# Measurements taken from the supplement of paper PMC6555819.
# Test system: RXRa DBDmut IVT, anti-RXR (DBD mutation: RXRa K156A/R161A, NR concentration 90 nM)
# Assay: PBM binding z-score (relative to random genomic background probes); higher = stronger binding; sequences stand for … in GC…GCGATTGACAGCGTAGAATGAAGG
# In short: (§1)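 Custom Agilent 4×180K protein-binding microarrays carried double-stranded probes. Their 34-nt variable regions held direct-repeat seeds, single-nucleotide variants, half-site ablations and random human genomic background sequences. Arrays were incubated 1 h with ligand-free nuclear receptor dimers in PBS pH 7.4, 2% milk, 0.02% Triton X-100, 1 mM DTT, 0.2 mg/mL BSA and 0.4 mg/ml salmon testes DNA. Antibodies against each partner (one per run) detected binding, and scanned fluorescence was regression-normalized. Binding z-scores use random background probes as reference.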
row,Sequence,PBM binding z-score
1,ATATGTAGGTTAGCTGGGGTCACTCAGACTAGGC,1.52
2,CCGACTGGGGCAAAGGTTACCCTACTCAGTACGA,-0.029
3,CCTAGTTGGTCAAGGTCACAGACGCTATAGGTAC,2.16
4,TAGCCTAGGTCATTGGGCCAGTTTAGTACGCATC,1.46
5,CCTTACGGGTCACGATGTTATAGCACGACGAGCG,0.775
6,CGAACGAGGGCATGAGTTGATTGCAAATGCCGAT,2.73
7,TCAGACAGGTGAAGGTAAATCAGGTACGCAGTCG,1.77
8,AGTCAAAGTTCAGTACGAGGTAACGTAAAGCACG,3.09
9,CGTCCAAGGTCAGCAGTTCAGTGAAAGCGACGTG,2.93
10,ATCGCTAGGTAAAGTTCAGTGAAAGATCGATAGA,0.79
11,ATATGTATGTTAGCTGGGGTCATTCAGACTAGGC,2.11
12,TCTTGTAGATCAATAGAGGTTAGGAAAGTGCGCT,0.658
13,TCTTCTAGATCAAGCAGGTTAAGAAAGCCTGAGT,0.841
14,CCTGCTAGGTCATGGACAGCTAATCTACAGTATG,1.85
15,TCTCGGAGGACACGATAGGTCAGAGCTCGACATC,0.695
16,GCGACTGGGGCAAAGCAGGTTACAATAAGGTTGG,-0.0572
17,TCATATAGGTAAAGGAGAAAGTCGAACGATATGA,0.825
18,CGAACGAGGGCATGAGTTGATAACAAATGCCGAT,2.64
19,GCGACTCGGGCATCAGCAGGTTACCATAACTTAA,-0.281
20,CCTACTGGCCCATTCAGAGGTCATTGATCATATG,0.948

row,Sequence,PBM binding z-score
1,GGAACGAGGGCAAGTAGATAGCAGAGTTTGATGG,1.7
2,TCGAGAAGGTTAGTCGGGGCATTCAGCCAACATA,0.877
3,ATCTCTAGGTAACAAGTTCACTGAAAGAGAGGAC,1.69
4,ACTAGCAGGCCAAGTTTGGGTCTCTCAAACAAAG,-0.0597
5,TCTAGTTGGTCAAAGGGCACACACTCGAAATGCG,0.876
6,CCTTACGGCTCACTCCAGGTTATAGCATCGGAGT,0.487
7,ATCTCTAGGTAAAAGATCAGTGAATCCCGAGGAT,-0.342
8,CCAGACAGGTGCAAGGTAACTCAGTCTGGTACGC,0.584
9,ATATGTAGATTAGCTGGGGTCATTCAGACTAGGC,1.87
10,ATAGACAGGTGATGAAGGTAACTCAGGCTATCAT,-0.779
11,TAGCCAAGGTCATGCGGGCCAGTATAGTGTCGGC,2.88
12,GCTGCTAGGTCAAGTTGGTCAGCTAACGGGTACG,1.81
13,ATCTCTAGGTAACAAGTTCAGTTAAAGAGAGGAC,0.748
14,ATACCAAGGTGATCGTGAGGTAGTTGATACTAAC,-0.401
15,AGAATGAGGTTATTAAGACCAGGGAATTGCGGTC,1.64
16,TCTTGTAGATCAAGCAGGTTAAGAGAGCCTGAGT,0.088
17,CAGCCTAGGGCAGGGCCAGTATAGGAGGAACGTT,-1.36
18,CATACAGGGTCAGCTAGGCCAGAGGAGGGACGGC,1.64
19,ATATGTAGGTTAAGGGTCATTCACGTTGGTTCGC,2.33
20,ATCGAAAGGTCGATGAGGTGAGTATACACCGTTT,0.841

# Test system: RXRa homodimer (NR concentration 180 nM)
# Assay: as above
# In short: as §1
row,Sequence,PBM binding z-score
1,ATATGTAGGTTAGCTGGGGTCACTCAGACTAGGC,5.23
2,CCGACTGGGGCAAAGGTTACCCTACTCAGTACGA,3.13
3,CCTAGTTGGTCAAGGTCACAGACGCTATAGGTAC,4.88
4,TAGCCTAGGTCATTGGGCCAGTTTAGTACGCATC,2.81
5,CCTTACGGGTCACGATGTTATAGCACGACGAGCG,5.71
6,CGAACGAGGGCATGAGTTGATTGCAAATGCCGAT,0.985
7,TCAGACAGGTGAAGGTAAATCAGGTACGCAGTCG,1.06
8,AGTCAAAGTTCAGTACGAGGTAACGTAAAGCACG,2.66
9,CGTCCAAGGTCAGCAGTTCAGTGAAAGCGACGTG,4.16
10,ATCGCTAGGTAAAGTTCAGTGAAAGATCGATAGA,1.03
11,ATATGTATGTTAGCTGGGGTCATTCAGACTAGGC,5.39
12,TCTTGTAGATCAATAGAGGTTAGGAAAGTGCGCT,1.29
13,TCTTCTAGATCAAGCAGGTTAAGAAAGCCTGAGT,0.526
14,CCTGCTAGGTCATGGACAGCTAATCTACAGTATG,3.17
15,TCTCGGAGGACACGATAGGTCAGAGCTCGACATC,1.43
16,GCGACTGGGGCAAAGCAGGTTACAATAAGGTTGG,0.668
17,TCATATAGGTAAAGGAGAAAGTCGAACGATATGA,0.676
18,CGAACGAGGGCATGAGTTGATAACAAATGCCGAT,1.05
19,GCGACTCGGGCATCAGCAGGTTACCATAACTTAA,0.133
20,CCTACTGGCCCATTCAGAGGTCATTGATCATATG,3.56

row,Sequence,PBM binding z-score
1,GGAACGAGGGCAAGTAGATAGCAGAGTTTGATGG,0.888
2,TCGAGAAGGTTAGTCGGGGCATTCAGCCAACATA,0.644
3,ATCTCTAGGTAACAAGTTCACTGAAAGAGAGGAC,1.87
4,ACTAGCAGGCCAAGTTTGGGTCTCTCAAACAAAG,-0.754
5,TCTAGTTGGTCAAAGGGCACACACTCGAAATGCG,2.62
6,CCTTACGGCTCACTCCAGGTTATAGCATCGGAGT,-0.0506
7,ATCTCTAGGTAAAAGATCAGTGAATCCCGAGGAT,0.281
8,CCAGACAGGTGCAAGGTAACTCAGTCTGGTACGC,0.00435
9,ATATGTAGATTAGCTGGGGTCATTCAGACTAGGC,4.94
10,ATAGACAGGTGATGAAGGTAACTCAGGCTATCAT,0.265
11,TAGCCAAGGTCATGCGGGCCAGTATAGTGTCGGC,5.47
12,GCTGCTAGGTCAAGTTGGTCAGCTAACGGGTACG,3.03
13,ATCTCTAGGTAACAAGTTCAGTTAAAGAGAGGAC,0.837
14,ATACCAAGGTGATCGTGAGGTAGTTGATACTAAC,0.329
15,AGAATGAGGTTATTAAGACCAGGGAATTGCGGTC,1.91
16,TCTTGTAGATCAAGCAGGTTAAGAGAGCCTGAGT,0.168
17,CAGCCTAGGGCAGGGCCAGTATAGGAGGAACGTT,-0.507
18,CATACAGGGTCAGCTAGGCCAGAGGAGGGACGGC,4.14
19,ATATGTAGGTTAAGGGTCATTCACGTTGGTTCGC,6.15
20,ATCGAAAGGTCGATGAGGTGAGTATACACCGTTT,3.56
